Results reported in PubChem BioAssay AID493014 (National Center for Advancing Translational Sciences (NCATS), 2011).
The whole screen tested about 340,000 compounds, of which about 170 (0.05%) were called active. Where a call stands in place of a potency, no number is given. Roughly 26% stayed inconclusive and do not appear here. Calls come from the whole dose curve; as a rule, active = well fitted inhibition curve with a large enough effect in the signal ratio, with a control signal flat (not every such curve was filed as active); inconclusive = small, poorly fitted or top-dose-only effect, or effect the other way, or a change in a side signal; inactive = flat fitted curve, though single readings scatter; the % refers to the signal ratio. This excerpt belongs to a sample that is enriched for actives.

test: qHTS Assay to Find Inhibitors of Chronic Active B-Cell Receptor Signaling; settings: ABC-DLBCL IkBa-CBG/CBR reporter, luminescence ratio, 4 h; series mostly up to 46.1 µM
Text: NIH Molecular Libraries Probe Production Network [MLPCN] NIH Chemical Genomics Center [NCGC] MLPCN Grant: 1 R03 DA031086-01A1 PI Name: Dr. R. Eric Davis NCGC Assay Overview: Diffuse large B-cell lymphoma (DLBCL) is the most common category of non-Hodgkin lymphoma, with ~20,000 new cases per year in the United States. DLBCL should be regarded as a collection of different neoplasms. Microarray gene expression analysis has defined two principal types of DLBCL, named for their similarity to normal B cell stages or activation states: a germinal center B-cell (GCB) type, and an activated B-cell (ABC) type. In ABC-DLBCL, a constitutive high-level activity of the NF-kappaB family of transcription factors has been observed (1) and NF-kappaB target genes are more highly expressed in ABC primary tumors than in GCB tumors. Functional studies have shown a constitutive high-level activity of the IkappaB (inhibitor of kappa-B) kinase (IKK) complex. […] Further analysis of DLBCL primary tumors for NF-kappaB target gene expression imply that although CARD11 is required for constitutive IKK activity in all ABC-DLBCL lines, mutations in CARD11 may be the root cause of IKK activation only in lines or tumors with such mutations. In other words, CARD11 mutations may explain NF-kappaB activation in only 10% of ABC-DLBCL cases. […] This process has been termed 'chronic active BCR signaling' (CABS). The goal of this screen is to find small-molecule inhibitors of the CABS pathway found in ABC-DLBCL lines using a cell-based assay that measures IkappaBalpa stability, which has already been extensively validated in the OCI-Ly3 line (PubChem AID:445; REF: 4). […] The assay uses green (CBG68) and red (CBR) emitting beetle luciferases [Chroma-GloTM developed by Promega Corp.] where the green luciferase is fused to IkappaBalpha and the red luciferase is present in its native state. Both luciferase genes are stably present in the TMD8 human ABC DLBCL cell line, but their expression is under the control of tetracycline-inducible promoters. Following the addition of doxycycline to induce expression of the luciferases, the green luminescence in control cultures rises only slowly because the CBG fusion partner IkappaBalpha is targeted by IKK activity for rapid degradation. In contrast, green luminescence rises rapidly in the presence of proteasome inhibitors or IKK inhibitors. The rise in red luminescence of CBR is not affected by proteasome or IKK inhibitors, and serves as normalization for cell number and nonspecific effects. Compounds were screened as a concentration-titration series that ranged from 46 uM to 3 nM.
NCGC Assay Protocol Summary: Cells were seeded in 1536-well plates at 5000 cells/4uL in IMDM medium containing 0.5% FBS, w/o phenol red, 1% penicillin/streptomycin. Then, 23 nL of compounds or DMSO were delivered to each well using a pin tool. One uL 20ng/ml doxycycline was then dispensed into white solid 1536-well plates and the plates were incubated at 37C/5% C02 in a cell incubator for 4 hrs. Then 4 uL luminescent substrate mix (in-house prepared: 150 mM Tris-Cl, pH 7.6, 3 mM MgCl2, 1% Triton X-100, 5 mM DTT, 0.2 mM CoA, 0.15 mM ATP, 5 mM D-luciferin, final concentrations) was added to each well. The plate was incubated at r.t. for 10-15 min. The plates were measured on a ViewLux plate reader for green luminescence (540/20 nm filter) and red luminescence (618/8 nm filter). The green and red luminescent signals were corrected for red and green luminescence filter overlap using previously determined filter calibration constants (determined using the procedure outlined in the Promega Technical Manual; REF 4). The %Activity was determined from the ratio of corrected green/red luminescent values. MG132 were used as control. […] Red luminescent %Activity was normalized to the difference between red luminesence in basal cells (0%Activity) and zero luminescence (-100% Activity). […]
Potency is the fitted concentration of half-maximal effect.

SMILES	Potency
Cc1onc(-c2c(F)cccc2Cl)c1C(=O)OCC(=O)N1C(C)CCCC1C (configuration not stated)	inactive
C[C@H](OC(=O)n1ccnc1)[C@@H]1O[C@@]2(C)CCC[C@@H]1O2	inactive
O=C(NCCc1ccco1)c1ccc(OCc2cn3ccccc3n2)cc1	inactive
COc1ccc(/C=N/Nc2cc(N3CCOCC3)nc(C)n2)c(OC)c1	inactive
Cc1ccc(C)c(N2CCN(C(=O)CCc3nc(-c4cccc(C(F)(F)F)c4)no3)CC2)c1	inactive
O=C(CN(Cc1ccc(Br)cc1)S(=O)(=O)c1ccccc1)NCc1ccncc1	inactive
Fc1ccccc1-c1cc2cc3c(cc2cn1)OCO3	inactive
CN(CCc1ccccc1)C(=O)c1cccc(NC(=O)Cc2ccc([N+](=O)[O-])cc2)c1	inactive
CC(=O)Nc1ccc(SC[C@H](Cc2ccccc2)N2CC[C@@H](C)CCC2=O)cc1	inactive
CCN(CC)c1ccc(S(=O)(=O)N2CCCCC2)cc1NC(=O)C1=COCCO1	inactive
CN(CC(=O)NC1CCN(Cc2ccccc2)CC1)S(=O)(=O)c1ccc(Cl)s1	inactive
CCOC(=O)N1CCN(C(=O)c2ccccc2N(Cc2ccccc2)S(=O)(=O)c2ccc(OC)cc2)CC1	15.8 µM (active)
Cc1ccc(NS(=O)(=O)c2ccc(C(C)C)cc2)cc1S(=O)(=O)N1CCOCC1	inactive
COc1ccc(S(=O)(=O)N2CCOCC2)cc1NC(=O)c1ccc(OCC(C)C)c(OC)c1	inactive
O=C1Nc2ccccc2/C1=C/c1ccnc2ccccc12	inactive
CCCCN(CC(=O)Nc1cccc(S(=O)(=O)N2CCCC2)c1)Cc1nc2ccccc2c(=O)[nH]1	inactive
COC(=O)[C@H](Cc1ccccc1)NC(=O)Nc1ccc(OC)cc1	inactive
COc1ccc(S(=O)(=O)N2CCCCCC2)cc1NC(=O)Cc1ccc(OC)c(OC)c1	inactive
CC1Sc2ccc(C(=O)NCc3ccccc3Cl)cc2NC1=O (configuration not stated)	inactive

SMILES	Potency
O=C(c1ccc(S(=O)(=O)NCc2ccco2)cc1)N1CCN(c2ccccc2)CC1	inactive
O=C(Cc1ccc(S(=O)(=O)N2CCOCC2)s1)N1CCN(c2ccc(C(F)(F)F)cc2[N+](=O)[O-])CC1	inactive
O=C(OCC(=O)N1CCCCCC1)c1ccc(Cl)nc1	inactive
COc1cc2c(cc1OC)C(c1ccc(C)o1)CC(=O)N2 (configuration not stated)	inactive
CC/C(=N\NC(=S)NC(C)C)c1ccc(OC(F)F)cc1	22.4 µM (active)
CN(C)C(=O)CCc1ccc2c3c([nH]c2c1)[C@]1(CCC2CCCC2)[C@@H](C(=O)N2CCOCC2)C[C@H](CC(=O)NCc2ccco2)C(=O)N1CC3	inactive
CC1CCc2sc(C(=O)NCC(c3ccco3)N3CCCCC3)cc2C1 (configuration not stated)	inactive
COc1ccc(NC(=O)CN2C(=O)COc3ccc(S(=O)(=O)N4CCOCC4)cc32)c(OC)c1	inactive
O=C(c1ccc(N2CCOCC2)c([N+](=O)[O-])c1)N1CCN(c2ccccc2F)CC1	inactive
CCOC(=O)C1CCCN(C(=O)CSc2nnc3nc(C)cc(C)n23)C1 (configuration not stated)	inactive
COc1ccc(C)cc1NC(=O)CN1c2cccc3cccc(c23)S1(=O)=O	inactive
CC(C)N(Cc1nnc(-c2ccccc2Br)o1)C(=O)c1cc(Cl)nc2ccccc12	inactive
CC(C)CN(C(=O)COC(=O)c1ccc(Cl)c(N)c1)c1c(N)n(Cc2ccccc2)c(=O)[nH]c1=O	inactive
Cc1ccc(CNC(=O)Cn2cnc3c(NCc4ccccc4)ncnc32)o1	inactive
Nc1ccc(Nc2cc(O)c3ncccc3c2)cc1	inactive
O=C(COc1ccc(F)cc1Br)NCC1COc2ccccc2O1 (configuration not stated)	inactive
COc1ccccc1N(C)S(=O)(=O)c1ccc(Cl)c(C(=O)Nc2ccncc2)c1	inactive
Cc1ccnc(N2C(=O)c3ccc([N+](=O)[O-])cc3C2=O)c1	inactive
CCN(c1ccccc1)S(=O)(=O)c1cccc(C(=O)NCc2ccccc2CN2CCOCC2)c1	inactive

SMILES	Potency
COc1ccccc1N1CC(C(=O)Nc2nnc(SCC(=O)NC(C)C)s2)CC1=O (configuration not stated)	inactive
O=C(O)CCCn1c(=O)c2cccn2c2ccc(F)cc21	inactive
Cc1ccc(-n2ncc3c2CC(C)(C)CC3NC(=O)Cc2c(C)noc2C)cc1 (configuration not stated)	inactive
COc1cc(OC)cc(-c2c(-c3cccs3)c3cc(-c4ccc(OC)nc4)ccc3n2C)c1	inactive
Cc1cccc(C)c1Nc1nnc(SCC(=O)NCCCN2CCCC2=O)s1	inactive
CC(C)CC1NC(=O)c2cc(Cl)ccc2-n2c1nc1ccccc1c2=O (configuration not stated)	inactive
CCN1C(=O)[C@@H]2[C@@H](c3ccc(-c4ccc(OC)cc4)c(OC)c3)N3CCC[C@@]3(C(=O)OC)[C@@H]2C1=O	inactive
Oc1ccccc1CN1CCN(C(c2ccccc2)c2ccccc2)CC1	inactive
C=CC[C@@H](CC(=O)N[C@H](CO)Cc1ccccc1)C(=O)N[C@H](C)COC(=O)[C@@H](CC=C)Cc1ccc(F)cc1	inactive
CC1CCCCC12NC(=O)N(CC(=O)OCc1c(F)cccc1Cl)C2=O (configuration not stated)	inactive
CCCCNc1c(-c2ccc(OC)c(Sc3ccc(OC)cc3)c2)nc2ccc(Cl)cn12	inactive
COc1cccc(C2=CC(=O)C[C@H](c3ccc(OC)c(OC)c3)C2)c1	inactive
Cc1ccc(C)c(OCCC(=O)Nc2cccc(S(=O)(=O)N3CCCC3)c2)c1	inactive
COc1ccccc1S(=O)(=O)NCc1ccc(C(=O)N(C)Cc2ccc(F)cc2)cc1	inactive
Cc1ccc2nc(NC(=O)CSc3nc(=O)n(CCCN(C)C)c4c3CCC4)sc2c1	inactive
CCN(CC(=O)Nc1ccc(OC)cc1)C(=O)CSCc1ccc(C)cc1	inactive
O=C(NCc1ccccc1CN1CCCC1)C1CCN(S(=O)(=O)c2ccc(Cl)cc2)CC1	inactive
COc1ccc(N2CCN(C(=O)COC(=O)c3cccc(S(=O)(=O)Nc4ccccc4OC)c3)CC2)cc1	inactive
CN(C)C(=O)COC(=O)c1cccc(S(=O)(=O)N2CC3(C)CC2CC(C)(C)C3)c1 (configuration not stated)	inactive
